PubChem BioAssay AID1850 (Southern Research Specialized Biocontainment Screening …, 2009)
The campaign covered roughly 310,000 compounds. About 1,000 (0.32%) were called active. The rule behind the calls is not given here. Not all results are given here. Entries with a potency or affinity are not part of this list.

Experiment: PhoP regulon inhibitors, Salmonella typhi PhoP promoter GFP reporter, confirmatory (AID 1850);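 note: 0% = induced wells with vehicle and 100% = uninduced wells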
Settings: fluorescence, 4 h, at 50 µM, active compounds read high

| Structure (SMILES) | inhibition |
| --- | --- |
| COc1cc(C(=O)NCC(=O)OCC(=O)Nc2nnc(-c3ccccc3)o2)cc(OC)c1OC | 1.32% (inactive) |
| Cc1cc(C)n2nc(S(=O)(=O)NC(C)(C)C)nc2n1 | -11.7% (inactive) |
| COc1cccc(NS(=O)(=O)c2nc3nc(C)cc(C)n3n2)c1 | 5.81% (inactive) |
| CCOc1cc2[nH]c(=O)n(CCCC(=O)NCc3ccco3)c(=O)c2cc1OCC | -5.99% (inactive) |
| O=C(CNS(=O)(=O)/C=C/c1ccccc1)OC1CCOC1=O (stereo not given) | -7.99% (inactive) |
| Cc1cc(C)n(C(C[N+](=O)[O-])c2ccc(Cl)cc2)n1 (stereo not given) | 17.4% (inactive) |
| COc1ccc(C(C[N+](=O)[O-])n2nc(C)cc2C)cc1 (stereo not given) | 3.95% (inactive) |
| O=C(NCCCc1ccncc1)C1CCC(=O)N(Cc2ccc(Cl)cc2)C1 (stereo not given) | 2.99% (inactive) |
| CC(C)(C)NC(=S)NNC(=O)[C@H]1C[C@@H]1c1ccccc1 | -2.2% (inactive) |
| CCCCOC(=O)Cn1c(=O)n(CC(=O)OCCCC)c2ccccc21 | 2.5% (inactive) |
| CCCCCOC(=O)Cn1c(=O)oc2ccccc21 | 4.41% (inactive) |
| CCCCCCCCCCOC(=O)Cn1c(COc2ccccc2)[n+](C)c2ccccc21 | 0.36% (inactive) |
| CN(C)C(=O)Oc1cccc(OCc2n(C)c3ccccc3[n+]2C)c1 | -12.8% (inactive) |
| Cc1cccc(OCCCCn2c(CO)nc3ccccc32)c1 | 1.97% (inactive) |
| CCCCOC(=O)Cn1c2ccc(OC)cc2c2nc3ccccc3nc21 | -14.3% (inactive) |
| CCCCOC(=O)Cn1c(=N)n(CCC)c2ccccc21 | -6.14% (inactive) |
| CCCCCOC(=O)Cn1c(=O)oc2ccc(C)cc21 | -6.52% (inactive) |
| C=C(C)Cn1c(SCC(=O)N/N=C/c2ccccc2)nc2ccccc2c1=O | 2.73% (inactive) |
| CCOC(=O)C1CCCN(C(=O)CSc2ccccc2)C1 (stereo not given) | 0.88% (inactive) |
| CC(C)(C)c1cc(NS(=O)(=O)c2cccs2)no1 | 2.79% (inactive) |

| Structure (SMILES) | inhibition |
| --- | --- |
| CC(C)NC(=O)C1CCCN(S(=O)(=O)c2cccc3nonc23)C1 (stereo not given) | 5.72% (inactive) |
| CSc1cnc2c(N)nc(N(C)C)nc2n1 | -2.44% (inactive) |
| CCOc1cc(NC(=O)C2CC2)c(OCC)cc1NC(=O)CCn1nnc2ccccc21 | 0.44% (inactive) |
| CCn1cc(CN2CCC(n3nccc3NC(=O)C3CCCC3)CC2)c(C)n1 | -10.6% (inactive) |
| Brc1ccc(-c2nnc(-c3ccco3)o2)cc1 | 7.53% (inactive) |
| CN(C)C(=O)Oc1ccc(OCc2n(C)c3ccccc3[n+]2C)cc1 | -10.3% (inactive) |
| CCCCc1n(CC(=O)c2ccc(Cl)cc2)c2ccccc2[n+]1C | 0.37% (inactive) |
| Cc1nonc1OCCNCc1c(C(=O)N2CCCCCCC2)nc2ccc(Cl)cn12 | 0.8% (inactive) |
| Cc1ccc(CN2CC(C(=O)Nc3cc(S(C)(=O)=O)ccc3Cl)CC2=O)cc1 (stereo not given) | -8.57% (inactive) |
| CC1(C)Cc2cccc(OCC(=O)N3CCN(c4cccc(C(F)(F)F)c4)CC3)c2O1 | 7.47% (inactive) |
| Cc1cc(Cl)cc(C)c1OCCNCc1ccccc1 | -3.01% (inactive) |
| COCCCNCCCCOc1c(Cl)cc(C)cc1Br | 1.04% (inactive) |
| Cc1cc(C)c(OCCNCc2ccccc2)c(C)c1 | -8.25% (inactive) |
| Cc1cc(C)c(OCCCNCc2ccccc2)c(Br)c1 | 13.8% (inactive) |
| CCn1c(N2CCN(CC(=O)Nc3cccc(C)c3C)CC2)nc2ccccc21 | -2.87% (inactive) |
| Cc1cccc(NC(=O)CCNC(=O)c2ccco2)c1 | -1.77% (inactive) |
| CN(C)c1cnn(-c2ccccc2)c(=O)c1Cl | -7.8% (inactive) |
| CC(C)(O)CC[C@H](OC(=O)c1ccccc1)[C@](C)(O)[C@H]1CC[C@@]2(O)C3=CC(=O)[C@@H]4C[C@@H](O)[C@H](O)C[C@]4(C)C3CC[C@]12C (stereo not given in full) | 4.63% (inactive) |
| COc1ccc(C(C)NC(=O)Cc2ccc(Br)cc2)cc1 (stereo not given) | 3.69% (inactive) |
| CCOc1ccccc1NC(=O)c1cccc(NC(=O)C(C)C)c1 | -6.67% (inactive) |

| Structure (SMILES) | inhibition |
| --- | --- |
| O=C1CC(N2C(=O)/C(=C/C=C/c3ccccc3)SC2=S)C(=O)N1c1ccccc1 (stereo not given) | -6.61% (inactive) |
| O=C(O)CCN1C(=O)CC(N2C(=O)/C(=C/c3ccc(Cl)cc3)SC2=S)C1=O (stereo not given) | -12.1% (inactive) |
| Cc1ccc(S(=O)(=O)NNC(=O)c2cnn(-c3ccccc3)c2C(F)(F)F)cc1 | -1.38% (inactive) |
| CC(C)(C)C(=O)Nc1ccccc1-c1nc2ccccc2[nH]c1=O | -6.56% (inactive) |
| O=C(COc1ccccc1[N+](=O)[O-])Nc1ccc(N2CCN(C(=O)c3cccs3)CC2)cc1 | 7.91% (inactive) |
| Cc1cc(C(=O)N/N=C/c2ccc(Br)o2)n[nH]1 | -0.33% (inactive) |
| O=C1C2C3C=CC(C3)C2C(=O)N1CCCCCCN1C(=O)C2C3C=CC(C3)C2C1=O (stereo not given) | 7.17% (inactive) |
| O=C1C=CC(=O)N1Cc1ccccc1 | 18.2% (inactive) |
| COc1ccc2nc(-c3ccccc3)nc(C3CCCCC3)c2c1 | -28.1% (inactive) |
| COc1ccc(Cl)cc1NC(=O)CN(C)C(=O)c1cc2c(s1)CCC(C)C2 (stereo not given) | -5.36% (inactive) |
| Cc1c(CN(C)C)c2c(n1C)C(=O)c1ccc(Br)cc1-2 | -10.7% (inactive) |
| Cc1c(CN(C)C)c2c(n1Cc1ccccc1)C(=O)c1ccccc1-2 | 5.65% (inactive) |
| O=C(c1nc2ccccn2c1CNCCn1ccc2ccccc21)N1CCOCC1 | -10.1% (inactive) |
| COc1ccccc1-c1ccc2nnc(SCC(=O)N3CCCC3)n2n1 | 3.68% (inactive) |
| CCn1nc(-c2ccccc2)nc2c(=O)n(C)c(=O)nc1-2 | 14.7% (inactive) |
| Cn1nc(-c2ccccn2)nc2c(=O)n(C)c(=O)nc1-2 | 13.1% (inactive) |
| Cc1ccccc1-n1c2nc(=O)n(C)c(=O)c-2cc2ccccc21 | -5.45% (inactive) |
| Cc1ccc(-n2c3nc(=O)n(C)c(=O)c-3cc3ccccc32)cc1 | 8.69% (inactive) |
| Nc1nonc1-n1nnc(C(=O)N/N=C/c2ccc(F)cc2)c1-c1ccc2c(c1)OCO2 | 3.99% (inactive) |
| CC(C)c1ccc(NC(=O)C2CCN(S(C)(=O)=O)CC2)cc1 | 9.77% (inactive) |
